According to PubChem BioAssay AID1851 (National Center for Advancing Translational Sciences (NCATS), 2009):
Out of some 16,000 compounds screened, about 5,800 (36%) were called active. About 23% were inconclusive and are not listed. The list shows a part of the results. Values without a mark were called inactive. The call rests on the fitted dose curve; in most records, active means well fitted curve in the direction sought with a large enough effect; inconclusive means small, poorly fitted or top-dose-only effect, or effect the other way; inactive means no such curve, though single readings can be large or run the other way.

What follows are compounds tested against Cytochrome P450 2C19 (Homo sapiens) (UniProt P33261) (assay: Cytochrome panel assay with activity outcomes). Conditions: recombinant CYP, pro-luciferin dealkylation, luminescence, p450-cyp2c19; series mostly up to 57.1 µM; activity, negative = inhibition: at the top concentration.
Sequence of Cytochrome P450 2C19 (Homo sapiens) (P33261 whole entry, looked up): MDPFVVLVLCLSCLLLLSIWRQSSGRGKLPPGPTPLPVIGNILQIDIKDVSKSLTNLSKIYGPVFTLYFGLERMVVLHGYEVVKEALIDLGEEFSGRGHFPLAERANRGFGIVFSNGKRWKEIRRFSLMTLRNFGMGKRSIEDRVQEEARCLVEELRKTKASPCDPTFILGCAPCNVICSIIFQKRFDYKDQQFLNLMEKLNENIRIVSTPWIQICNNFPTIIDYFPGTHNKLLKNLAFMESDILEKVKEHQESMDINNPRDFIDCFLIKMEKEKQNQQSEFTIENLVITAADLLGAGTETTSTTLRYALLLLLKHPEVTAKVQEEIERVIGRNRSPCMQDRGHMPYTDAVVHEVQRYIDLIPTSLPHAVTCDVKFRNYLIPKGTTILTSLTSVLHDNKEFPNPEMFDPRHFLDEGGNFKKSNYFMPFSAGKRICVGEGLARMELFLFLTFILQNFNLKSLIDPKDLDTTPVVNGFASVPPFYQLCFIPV
On the % scale 0 is the no-effect control and ±100 the full control effect.

Compound | AC50 | activity, negative = inhibition
CC(=O)C[C@H](O)[C@@H](NC(=O)OC(C)(C)C)C(C)C |  | -9.61% [at 11.4 µM]
CCOc1ccc(CCNC(=O)C2CCN(S(=O)(=O)CC)CC2)cc1OCC |  | -24.6%
FC(F)(F)c1cccc(NC(=S)Nc2ccc(Cl)cc2Cl)c1 | 0.282 µM (active) | 
CCOc1cc(/C=C2/NC(=O)N(CC(=O)Nc3cccc(C)c3)C2=O)ccc1OC |  | 27.2%
COc1ccccc1C(c1nnnn1C(C)(C)C)N1CCCc2ccccc21 (centres undefined) | 4.47 µM (active) | 
c1ccc2c(Nc3ccncc3)nc(-c3ccc4c(c3)OCO4)nc2c1 | 3.98 µM (active) | 
O=C(CN(c1ccccc1)S(=O)(=O)c1ccccc1[N+](=O)[O-])NN=C1CCCCCCC1 | 0.794 µM (active) | 
Cn1nnnc1SCC(=O)Nc1ccccc1[N+](=O)[O-] |  | -18%
CC(C)NC(=O)c1ccc(-c2cccc(C(F)(F)F)c2)o1 | 7.08 µM (active) | 
O=C1C2=C(Nc3cc([N+](=O)[O-])ccc3N2)O[C@@H]1c1ccc([C@H]2OC3=C(Nc4ccc([N+](=O)[O-])cc4N3)C2=O)cc1 |  | -18.1% [at 11.4 µM]
COc1ccc2[nH]cc(CCNc3cc(-c4ccccc4OC)ncn3)c2c1 | 3.16 µM (active) | 
N#Cc1cccc(-c2nccc(NCc3cccs3)n2)c1 | 3.98 µM (active) | 
CCC(C)NC(=O)c1ccccc1NC(=O)Nc1ccccc1 (centres undefined) | 10 µM (active) | 
CO/N=C\[C@@H](C)[C@H](OCc1ccccc1)C(C)C |  | 2.64% [at 11.4 µM]
COc1ccc(CC(=O)NCc2ccccn2)cc1OC | 28.2 µM (active) | 
CCOc1ccc(/C(O)=C2/C(=O)C(=O)N(CCCn3ccnc3)C2c2cccs2)cc1Cl (centres undefined) | 14.1 µM (active) | 
CC(C)(C)c1[nH]nc2c1C(c1ccc(OC(=O)c3ccco3)cc1)C(C#N)=C(N)O2 (centres undefined) |  | -28.5%
CCOc1[nH]n(-c2ccc(Cl)cc2)c(=O)c1C=Nc1ccc(Cl)cc1 |  | -3.5%
COC(=O)N1CCC2(CC1)CN(C(=O)Nc1ccccc1)C2 |  | -13.3%
CN(C)c1ncc2nc(-c3cccs3)c(=O)n(-c3ccccc3)c2n1 |  | -10.1%
C=C(C)c1cccc(C(C)(C)NC(=O)Nc2cc(C)ccc2OC)c1 | 3.98 µM (active) | 
C/C(=N\Nc1nc(N)cc(Cl)n1)c1cccc([N+](=O)[O-])c1 |  | 2.88%
CNc1nc(-c2ccccc2C)nc2ccccc12 | 10 µM (active) | 
NC(N)=N/N=C(/c1ccccc1)c1ccc(O)cc1O |  | -16.1% [at 11.4 µM]
COCCNC(=O)[C@H](C)[C@@H]1C[C@@]1(C)[C@@H](NC(=O)OCc1ccccc1)c1ccccc1 | 3.16 µM (active) | 

Compound | AC50 | activity, negative = inhibition
CO[C@H]1COC(=O)C/C=C\[C@H](C)COC(=O)[C@@H](OCc2ccccc2)/C=C\[C@@H]1C |  | -37% [at 11.4 µM]
N#Cc1nc(COc2ccccc2Cl)oc1NCc1ccco1 | 2.24 µM (active) | 
CCOC(=O)C1CCCN(C/C=C/c2ccccc2[N+](=O)[O-])C1 (centres undefined) | 3.98 µM (active) | 
O=C(O)c1ccc(NCc2nc3cc4ccccc4cc3[nH]2)cc1 |  | 60.6% [at 11.4 µM]
Cc1cccc(N(C)C(=S)Oc2ccc3ccccc3c2)c1 | 0.1 µM (active) | 
COc1ccc(NC(=O)N2CC3(CCN(C(=O)c4ccco4)CC3)C2)cc1 |  | -32.6%
O=C(OCn1ncc(Cl)c(Cl)c1=O)c1cccc(C(F)(F)F)c1 | 2.24 µM (active) | 
O=C(c1cc(O)c(O)c([N+](=O)[O-])c1)c1ccccc1F |  | -8.03%
Cc1ccc2oc(-c3cccc(NC(=S)NC(=O)/C=C/c4ccco4)c3)nc2c1 | 6.31 µM (active) | 
C=CCNC(=O)c1ccc(Cn2c(=S)[nH]c3cc4c(cc3c2=O)OCO4)cc1 |  | -25.9%
COCCNC(=O)c1ccc2c(c1)nc(C)n2-c1cc(OC)c(OC)c(OC)c1 |  | 0.165%
NC(N)=NC[C@@H]1CCCCCCN1 |  | 23.1% [at 11.4 µM]
COc1ccc(N(CC(=O)Nc2cccc(C)c2)S(=O)(=O)c2c(C)n[nH]c2C)cc1 | 0.794 µM (active) | 
COC(=O)N1CCC2(CCCN(c3ccccn3)C2)CC1 | 3.16 µM (active) | 
CN(C)c1ncc2nc(-c3cc(F)cc(F)c3)c(=O)n(CCc3ccccc3)c2n1 |  | 13.3%
NCCCCN |  | 31.9%
COC(=O)c1c(-c2cc(OC)c(OC)c(OC)c2)c2ccnc(OCc3ncccn3)c2c(=O)n1Cc1ccnc(C)c1 |  | -37.4%
O=c1c2ccc([N+](=O)[O-])c3cccc(c32)c2nc3ccccc3n12 |  | -7.67%
O=C(c1cc(C(F)(F)F)cc(C(F)(F)F)c1)N1CCC2(CC1)CN(c1ccccc1)C2 |  | -14.2%
Cc1ccc(NC(=O)Cn2cnc3c(cnn3C(C)(C)C)c2=O)cc1 |  | -26.7%
O=C(O)c1cc2cc(OCc3ccccc3)ccc2[nH]1 |  | -19.8%
O=c1cnc2cnc(Nc3ccccc3)nc2n1Cc1cccs1 |  | -24.6%
COc1cccc(Nc2ncc3nc(CCc4ccccc4)c(=O)n(CCC#N)c3n2)c1 |  | 10.6%
CN(C)c1ncc2nc(-c3cccc(C#N)c3)c(=O)n(CCC#N)c2n1 |  | 2.53%
